# Source: PubChem BioAssay
# The source made the active and inactive calls. Unless noted, no rule for the calls is given here.
# Columns and labels:
# [1] = anti-His antibody binders, primary screen, artefact control for SMM control protein annotation, biochemical, small-molecule microarray, 635 nm fluorescence (AID 1128); settings: anti-His Alexa647 antibody binding, higher = more signal;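 also: score merges feature fluorescence with signal-to-noise for each printed compound spot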
# [2] = test system: Human papillomavirus type 1a E7 protein (residues 1-88); assay: HPV1a E7 small-molecule binders, primary screen, biochemical, small-molecule microarray, residues 1-88, 635 nm (AID 1129); settings: small-molecule microarray binding, fluorescence 635 nm; higher = more signal
# [3] = target: Focal adhesion kinase 1 (Homo sapiens) (UniProt Q05397); assay: small-molecule microarray binders of FAK, primary screen, biochemical, 635/667 nm fluorescence, BSA, DTT (AID 1130); settings: PTK2 binding, 635 nm fluorescence, higher = more signal;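 also: composite of spot emission at 667 nm and signal to noise over triplicate slides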
# [4] = test system: Fibrinogen (Alexa647-labelled); assay: fibrinogen binders on compound microarrays, profiling panel, artefact control for SMM control-protein annotation, biochemical, small-molecule microarray, 635/667 nm fluorescence (AID 1131); settings: fibrinogen-A647 binding fluorescence, higher = more signal;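 also: z-score merges 667 nm fluorescence with per-spot signal-to-noise over triplicate slides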
# [5] = target: Follistatin (Homo sapiens) (UniProt P19883); assay: follistatin binders on small-molecule microarrays, primary screen, biochemical, small-molecule microarray, 635/667 nm fluorescence (AID 1132); settings: FST binding, 635 nm fluorescence, higher = more signal
# [6] = target: Fibroblast growth factor 2 (Homo sapiens) (UniProt P09038); assay: FGF2 binders on small-molecule microarrays, primary screen, biochemical, small-molecule microarray, 635/667 nm fluorescence (AID 1133); settings: small-molecule microarray binding, FGF2, fluorescence 635/667; higher = more signal
# [7] = mitochondrial membrane potential change in A549 cells, profiling panel, cell-based, JC-1 fluorescence, basal, 24 h, 100 nL (AID 1138); settings: higher = more signal;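 also: A549 lung adenocarcinoma cells under basal conditions with no added stimulus; test concentration not given here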
# [8] = test system: Lefty1; assay: Lefty1 binders on small-molecule microarrays, primary screen, biochemical, small-molecule microarray, 635/667 nm fluorescence (AID 1139); settings: small-molecule microarray binding, fluorescence 635/667; higher = more signal
# [9] = test system: wheat germ agglutinin (Triticum aestivum), Alexa647-labelled; assay: wheat germ agglutinin binders on compound microarrays, profiling panel, artefact control for SMM control-protein annotation, biochemical, small-molecule microarray, 635/667 nm fluorescence (AID 1140); settings: WGA-A647 binding, 635 nm fluorescence, higher = more signal;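 also: score merges 667 nm feature emission with signal to noise over triplicate slides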
# [10] = target: Luciferin 4-monooxygenase (Photinus pyralis) (UniProt P08659); assay: firefly luciferase enzyme inhibitors, primary screen, biochemical, luminescence, purified enzyme, 2006 set (AID 1141); settings: SteadyGlo luminescence, 30 min, higher = more signal, called active from +8 up or from −8 down;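 also: cell-free assay with purified firefly luciferase at 100 ng per well in PBS; test concentration not given here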
# [11] = test system: Wnt5a (protein binding on small-molecule microarray); assay: Wnt5a binders on small-molecule microarray, primary screen, biophysical, 635/667 nm fluorescence (AID 1142); settings: 635 nm fluorescence, higher = more signal;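 also: fluorescence read at 667 nm with signal to noise per printed feature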
# [12] = cell viability in Huh7 cells, primary screen, cytotoxicity control for HCV replication inhibitor project, CellTiter-Glo luminescence, basal, 48 h (AID 1143); settings: Huh7 HCV replicon, higher = more signal, called active from +8 up or from −8 down;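 also: Huh7 hepatoma cells carrying a hepatitis C replication reporter with no stimulus; test concentration not given here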
# [13] = P. aeruginosa biofilm formation inhibitors, primary screen, PAO1 strain, BacTiter-Glo luminescence, LB-PBS (AID 1144); settings: 12 h, higher = more signal
# [14] = CREB reporter modulators without forskolin, primary screen, cell-based, PC12, CRE-LacZ reporter, unstimulated (AID 1145); settings: no forskolin, luminescence, 4.5 h, higher = more signal, called active from +8 up or from −8 down
# [15] = CREB reporter modulators under forskolin, primary screen, cell-based, PC12, CRE-LacZ reporter, forskolin-stimulated (AID 1146); settings: luminescence, 4.5 h, higher = more signal, called active from +8 up or from −8 down;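 also: PC12 cells with 6xCRE LacZ reporter stimulated by forskolin 10 µM; beta-galactosidase reporter signal reflecting CREB driven transcription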
# [16] = target: Streptavidin (Streptomyces avidinii) (UniProt P22629); assay: streptavidin binders on small-molecule microarray, primary screen, artefact control for SMM compound annotation, biophysical, 635/667 nm fluorescence (AID 1147); settings: streptavidin binding, higher = more signal;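 also: signal reflects streptavidin binding to arrayed compounds as a control protein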
# [17] = small-molecule binders of probe aInhba, primary screen, biochemical, small-molecule microarray, 635/667 nm fluorescence (AID 1148); settings: higher = more signal;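 also: score merges 667nm spot fluorescence with signal-to-noise for antibody binding to printed compounds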
# [18] = target: Torsin-1A (Homo sapiens) (UniProt O14656); assay: torsin A binders from cell lysate, primary screen, small-molecule microarray, wild-type, 635/667 nm (AID 1149); settings: COS7 hTOR1A-WT lysate, 635 nm fluorescence, higher = more signal
# [19] = target: Torsin-1A (Homo sapiens) (UniProt O14656); assay: small-molecule binders of mutant TOR1A in lysate, primary screen, cell lysate, small-molecule microarray, COS7 lysate, 635/667 nm fluorescence (AID 1150); settings: COS7 hTOR1A mutant lysate, 635 nm fluorescence, higher = more signal;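 also: score pools 667 nm emission and signal to noise measuring lysate protein binding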
# [20] = test system: Sonic hedgehog protein (Shh); assay: small-molecule binders of Shh protein, primary screen, biochemical, small-molecule microarray, 635/667 nm fluorescence (AID 1151); settings: small-molecule microarray binding, 635 nm fluorescence; higher = more signal;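 also: Shh protein binding to compounds spotted on small-molecule microarray slides; score combines spot fluorescence intensity with signal-to-noise across triplicate slides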
# Sequence of Fibroblast growth factor 2 (Homo sapiens) (P09038 whole entry, looked up): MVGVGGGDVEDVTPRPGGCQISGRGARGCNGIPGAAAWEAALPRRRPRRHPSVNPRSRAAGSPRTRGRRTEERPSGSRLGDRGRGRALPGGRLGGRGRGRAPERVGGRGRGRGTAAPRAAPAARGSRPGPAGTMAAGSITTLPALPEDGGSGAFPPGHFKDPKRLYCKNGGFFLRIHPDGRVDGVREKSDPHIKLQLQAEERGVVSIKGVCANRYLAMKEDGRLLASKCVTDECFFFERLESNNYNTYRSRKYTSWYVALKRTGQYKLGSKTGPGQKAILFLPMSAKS
# Sequence of Torsin-1A (Homo sapiens) (O14656 whole entry, looked up): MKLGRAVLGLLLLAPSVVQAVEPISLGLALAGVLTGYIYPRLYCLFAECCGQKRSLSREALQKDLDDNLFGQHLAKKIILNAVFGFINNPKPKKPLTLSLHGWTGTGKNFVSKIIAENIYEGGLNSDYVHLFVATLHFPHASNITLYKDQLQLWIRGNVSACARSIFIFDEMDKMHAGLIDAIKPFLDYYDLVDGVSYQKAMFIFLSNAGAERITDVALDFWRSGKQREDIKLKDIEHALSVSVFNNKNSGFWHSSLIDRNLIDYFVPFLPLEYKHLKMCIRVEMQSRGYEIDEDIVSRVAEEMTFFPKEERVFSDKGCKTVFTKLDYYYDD
# Sequence of Luciferin 4-monooxygenase (Photinus pyralis) (P08659 whole entry, looked up): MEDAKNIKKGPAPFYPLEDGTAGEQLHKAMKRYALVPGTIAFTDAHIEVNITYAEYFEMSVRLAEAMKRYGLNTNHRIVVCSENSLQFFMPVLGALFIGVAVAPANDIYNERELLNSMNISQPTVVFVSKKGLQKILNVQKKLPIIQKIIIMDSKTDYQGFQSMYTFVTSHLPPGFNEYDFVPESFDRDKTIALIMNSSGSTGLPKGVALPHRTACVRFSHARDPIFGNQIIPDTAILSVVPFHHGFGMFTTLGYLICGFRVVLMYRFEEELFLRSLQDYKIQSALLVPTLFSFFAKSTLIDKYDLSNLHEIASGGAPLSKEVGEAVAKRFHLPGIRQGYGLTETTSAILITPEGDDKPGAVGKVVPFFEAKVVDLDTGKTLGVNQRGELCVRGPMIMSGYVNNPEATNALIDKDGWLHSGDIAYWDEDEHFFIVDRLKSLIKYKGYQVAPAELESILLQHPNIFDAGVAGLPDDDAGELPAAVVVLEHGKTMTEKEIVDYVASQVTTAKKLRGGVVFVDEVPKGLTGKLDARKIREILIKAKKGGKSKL
# Sequence of Follistatin (Homo sapiens) (P19883 whole entry, looked up): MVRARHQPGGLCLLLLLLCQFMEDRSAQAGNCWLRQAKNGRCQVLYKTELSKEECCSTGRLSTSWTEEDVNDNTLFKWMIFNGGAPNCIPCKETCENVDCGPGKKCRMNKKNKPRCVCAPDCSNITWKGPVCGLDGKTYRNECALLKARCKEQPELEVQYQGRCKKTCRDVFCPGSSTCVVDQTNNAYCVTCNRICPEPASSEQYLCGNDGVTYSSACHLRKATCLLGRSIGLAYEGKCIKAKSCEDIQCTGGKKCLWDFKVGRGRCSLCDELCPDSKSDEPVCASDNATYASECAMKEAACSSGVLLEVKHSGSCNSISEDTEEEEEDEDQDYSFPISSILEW
# Sequence of Focal adhesion kinase 1 (Homo sapiens) (Q05397 whole entry, looked up): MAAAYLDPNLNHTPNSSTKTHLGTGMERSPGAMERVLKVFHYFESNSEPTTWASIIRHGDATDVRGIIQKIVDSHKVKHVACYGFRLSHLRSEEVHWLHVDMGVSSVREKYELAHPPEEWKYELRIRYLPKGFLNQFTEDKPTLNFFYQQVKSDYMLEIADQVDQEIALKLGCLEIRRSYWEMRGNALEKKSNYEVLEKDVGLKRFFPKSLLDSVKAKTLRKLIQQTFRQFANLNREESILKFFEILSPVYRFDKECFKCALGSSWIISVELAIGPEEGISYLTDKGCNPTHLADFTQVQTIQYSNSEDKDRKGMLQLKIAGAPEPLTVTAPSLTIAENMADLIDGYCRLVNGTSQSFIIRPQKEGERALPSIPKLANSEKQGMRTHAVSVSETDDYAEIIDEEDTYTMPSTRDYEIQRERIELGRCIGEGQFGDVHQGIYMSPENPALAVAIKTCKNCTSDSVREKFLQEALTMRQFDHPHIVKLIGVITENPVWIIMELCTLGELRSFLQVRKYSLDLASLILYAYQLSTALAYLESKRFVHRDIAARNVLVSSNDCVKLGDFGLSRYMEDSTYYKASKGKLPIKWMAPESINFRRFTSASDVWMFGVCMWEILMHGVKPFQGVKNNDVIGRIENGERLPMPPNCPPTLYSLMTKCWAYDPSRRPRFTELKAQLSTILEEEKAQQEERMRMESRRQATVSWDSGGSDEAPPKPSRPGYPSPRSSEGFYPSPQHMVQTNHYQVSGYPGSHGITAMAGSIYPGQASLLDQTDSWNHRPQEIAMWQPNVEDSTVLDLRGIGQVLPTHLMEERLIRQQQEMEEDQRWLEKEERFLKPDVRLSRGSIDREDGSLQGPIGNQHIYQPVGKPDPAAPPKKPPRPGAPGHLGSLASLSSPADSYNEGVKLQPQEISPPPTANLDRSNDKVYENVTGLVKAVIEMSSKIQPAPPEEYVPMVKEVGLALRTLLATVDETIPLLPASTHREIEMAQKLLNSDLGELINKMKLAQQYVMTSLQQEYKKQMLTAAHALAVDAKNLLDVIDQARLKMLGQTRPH
# Sequence of Streptavidin (Streptomyces avidinii) (P22629 whole entry, looked up): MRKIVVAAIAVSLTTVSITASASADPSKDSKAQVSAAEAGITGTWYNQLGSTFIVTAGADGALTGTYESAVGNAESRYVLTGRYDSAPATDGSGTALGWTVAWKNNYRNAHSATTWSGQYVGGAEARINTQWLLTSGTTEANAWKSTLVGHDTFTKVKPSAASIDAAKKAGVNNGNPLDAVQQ
Structure (SMILES),composite z-score [1],composite z-score [2],composite z-score [3],composite z-score [4],composite z-score [5],composite z-score [6],z-score [7],composite z-score [8],composite z-score [9],z-score [10],composite z-score [11],z-score [12],z-score [13],z-score [14],z-score [15],composite z-score [16],composite z-score [17],composite z-score [18],composite z-score [19],composite z-score [20]
C=CCC(OC(C)=O)[C@@H]1[C@@H](N(Cc2ccc(-c3ccccc3)cc2)C(=O)Cc2ccc(F)cc2)c2cc(OCCCO)ccc2N1C(=O)c1ccc2ccccc2c1 (stereo not given in full),-0.264,-0.0066,0.16,-0.163,0.296,0.288,1.73,0.125,-0.117,-0.87 (inactive),-0.121,0.0038 (inactive),0.197 (inactive),0.819 (inactive),0.601 (inactive),-0.0075,0.0464,-0.287,-0.0056,0.627
C#CCOc1ccc(C[C@@H](C(=O)OC)N(CC#C)[C@@H](/C=C/C2CC2)[C@H](O)Cc2ccccc2)cc1,0.135,-0.438,0.0472,-0.651,0.24,-0.768,2.32,0.22,-1.34,-0.497 (inactive),-0.589,-2.59 (inactive),0.803 (inactive),14.9 (active),1 (inactive),-0.57,-0.183,-1.18,-0.489,-0.34
COCCOC(=O)N1C(=O)[C@@]2(c3cc(C#CCCO)ccc31)[C@H](c1ccc(OCCO)cc1)N1[C@H](c3ccccc3)[C@H](c3ccccc3)OC(=O)[C@H]1[C@@H]2C(N)=O,1.3,1.2,0.711,0.837,1.04,0.752,-0.212,0.496,0.694,-1.77 (inactive),0.711,-1.47 (inactive),0.502 (inactive),0.209 (inactive),1.71 (inactive),0.266,0.364,0.271,0.569,0.811
CCCCCCCCCCC(O)C1C=CC2C(=O)NC(=O)C2N1Nc1ccc(Cl)cc1Cl (stereo not given),0.997,0.186,0.459,0.331,-0.184,-0.942,-0.863,-1.14,0.117,-0.836 (inactive),0.333,-1.95 (inactive),-0.0821 (inactive),-0.136 (inactive),-0.407 (inactive),-0.261,-0.0131,-1.76,0.0193,-0.349
CC(C)NC(=O)[C@@H]1c2ccccc2C(=O)N(C(C)C)[C@H]1c1ccc(CO)cc1,-1.51,-0.0425,0.459,-0.782,-0.681,-0.963,1.58,-0.936,-0.608,-0.784 (inactive),-0.152,0.245 (inactive),1.28 (inactive),0.441 (inactive),0.0729 (inactive),-0.977,-0.193,0.0645,2.08,-0.659
[N-]=[N+]=NCc1ccccc1[C@@H]1OC(c2ccc(OCCCO)cc2)=N[C@]1(CCS(=O)(=O)c1ccccc1)C(=O)N1CCCCC1,0.621,1.26,0.0201,1.08,0.981,0.432,-0.706,0.275,1.02,-0.938 (inactive),0.571,-2.09 (inactive),0.406 (inactive),5.06 (inactive),0.243 (inactive),1.19,0.531,0.292,0.447,-0.0529
COC(=O)c1c2oc(c1C(=O)OC)C(=O)N[C@@H](C(C)C)Cn1cc(nn1)C1(CCCCC1)NC(=O)N[C@H](CO)CC2,0.591,-0.159,-0.0947,0.209,0.515,1.58,2.2,0.102,0.0969,-1.3 (inactive),0.432,0.24 (inactive),-0.377 (inactive),2.08 (inactive),-0.178 (inactive),0.177,-0.0477,0.935,0.48,0.246
COCC(=C=CC[C@H](O)c1cccc(OCCO)c1)C[C@H](O)c1cc(Cl)cc(Cl)c1O,1.69,1.11,0.0607,0.0479,1.37,1.87,0.324,1.37,0.107,-0.709 (inactive),0.556,-0.465 (inactive),-0.494 (inactive),10 (active),0.32 (inactive),-0.128,0.0104,1.06,0.878,1.77
CCN(CC)c1ccc(N2CC=CC34O[C@@H]5C=CCOC(=O)[C@@H]5[C@H]3C(=O)N(CCCCCCO)[C@@H]4C2=O)cc1 (stereo not given in full),0.449,-0.202,-0.148,-1.57,-0.0283,-0.666,0.262,0.436,-0.0009,-3.88 (inactive),-0.452,-0.289 (inactive),-0.593 (inactive),-0.488 (inactive),-1.57 (inactive),-0.881,-0.154,0.914,0.339,-0.326
CCCNC(=O)[C@@]1(Sc2ccc(C)cc2)CC(=O)N(Cc2ccccc2C(F)(F)F)[C@@H]1c1ccc(CO)cc1I,-0.132,0.934,0.0382,0.956,1.36,0.76,-0.722,0.849,0.28,0.262 (inactive),0.168,-4.54 (inactive),-0.376 (inactive),-0.231 (inactive),-0.0562 (inactive),1.17,-0.0405,1.26,1.47,1.88
